Test [1] is described as follows: ATG_NFI_CIS: Attagene CIS-FACTORIAL HepG2 Assay for human Nuclear Factor I (NFI) (AID 2282989). The note with it: HepG2 cis-regulatory reporter, NFI response element transcription; actives raise or lower the signal. A digest of the protocol: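 Reporter transcription driven by endogenous transcription factors in HepG2 cells; 24 h treatment. Quantitation by labelled RT-PCR fragments on capillary electrophoresis, gain- or loss-of-signal relative to DMSO.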

The target of test [2] is Myc proto-oncogene protein (Homo sapiens) (UniProt P01106). Kind of test: ATG_Myc_CIS: Attagene CIS-FACTORIAL HepG2 Assay for human Myelocytomatosis (Myc) Proto-Oncogene Transcription Factor (AID 2282990). The conditions noted are these: HepG2, Attagene cis-reporter transcription factor activity; actives raise or lower the signal. The method, boiled down: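 DMSO-normalised, bidirectionally fitted reporter mRNA signal. HepG2 cells transfected with cis reporter constructs, treated 24 h; transcripts detected by RT-PCR, 6-FAM primer extension and CE.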

Test [3] can be described thus: ATG_NF_kB_CIS: Attagene CIS-FACTORIAL HepG2 Assay for human Nuclear Factor Kappa B (NF-kB) (AID 2282991). The conditions noted are these: HepG2 Attagene cis-factorial NF-kB reporter mRNA; actives raise or lower the signal. The method, boiled down: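 Read-out: reporter transcript levels quantified by RT-PCR plus capillary electrophoresis of 6-FAM-labelled, HpaI-cut fragments. Transfected HepG2 cells, 24 h compound exposure, endogenous NF-kB-driven cis element; gain or loss scored versus DMSO.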

A short description of test [4]: ATG_Oct_MLP_CIS: Attagene CIS-FACTORIAL HepG2 Assay for human Octamer-Binding Transcription Factor (Oct) (AID 2282993). The conditions noted are these: HepG2 Attagene cis-factorial Oct reporter, mRNA; actives raise or lower the signal. The method, boiled down: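 Transfected HepG2 cells, 24 h treatment. Reporter mRNA quantified by RT-PCR–capillary electrophoresis; bidirectional fitting against DMSO.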

For test [5], the target named is Cellular tumor antigen p53 (Homo sapiens) (UniProt P04637). The test is described as follows: ATG_p53_CIS: Attagene CIS-FACTORIAL HepG2 Assay for human p53 Transcription Factor (AID 2282994). The conditions noted are these: HepG2 p53 cis-element reporter, Attagene mRNA; actives raise or lower the signal. A digest of the protocol: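 HepG2 cells transiently transfected with cis-regulated multiple reporter transcription units, dosed 24 h. Reporter mRNA measured by RT-PCR, 6-FAM primer extension, HpaI digestion and capillary electrophoresis; bidirectional fit relative to DMSO.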

Test [6] deals with human Peroxisome Proliferator-activated Receptor alpha (PPARa), PPARA (gene 5465) (UniProt Q07869). Kind of test: ATG_PPARa_TRANS: Attagene TRANS-FACTORIAL HepG2 Assay for human Peroxisome Proliferator-activated Receptor alpha (PPARa) (AID 2283001; active = hit-call score of the fitted dose curve at least 0.9, where 1 is the maximum;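 as to AC50: potency for gain of reporter signal over DMSO so agonist or activator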). The method, boiled down: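 Gain-of-signal endpoint: reporter mRNA induction relative to DMSO, detected by fluorescent RT-PCR and capillary electrophoresis. HepG2 cells transiently carried GAL4-UAS-driven reporter units plus NR-Gal4 fusion; exposure lasted 24 h.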

In test [7] the target is Peroxisome proliferator-activated receptor gamma (Homo sapiens) (UniProt P37231). Kind of test: ATG_PPARg_TRANS: Attagene TRANS-FACTORIAL HepG2 Assay for human Peroxisome Proliferator-activated Receptor-gamma (PPARg) (AID 2283007; active = hit-call score of the fitted dose curve at least 0.9, where 1 is the maximum). The method, boiled down:
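Read-out: reporter mRNA induction, detected by fluorescence after RT-PCR and capillary electrophoresis. Transiently transfected human HepG2 liver cells carrying a chimeric NR-Gal4 construct were dosed for 24 h; activity was fitted upward relative to DMSO.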

The nature of test [8]: ATG_NRF2_ARE_CIS: Attagene CIS-FACTORIAL HepG2 Assay for human Nuclear Factor Erythroid 2 Related Factor 2 (NFR2) response to Antioxidant Response Elements (ARE) (AID 2282992).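 As to AC50: reporter mRNA level measured by RT-PCR and capillary electrophoresis fluorescence.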 The note with it: HepG2 Attagene ARE/NRF2 reporter, transcription factor activity; actives raise or lower the signal. The method, boiled down:
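HepG2 cells transiently transfected with multiplexed cis-element reporter constructs, 24 h after chemical dosing; reporter mRNA quantified by RT-PCR, fluorescent primer extension, HpaI digestion and capillary electrophoresis. Bidirectional fit relative to DMSO.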

The target in test [9] is human Peroxisome Proliferator-activated Receptor delta (PPARd), PPARD (gene 5467) (UniProt Q03181). Kind of test: ATG_PPARd_TRANS: Attagene TRANS-FACTORIAL HepG2 Assay for human Peroxisome Proliferator-activated Receptor delta (PPARd) (AID 2283002; active = hit-call score of the fitted dose curve at least 0.9, where 1 is the maximum). The method, boiled down: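 Measured quantity: GAL4-UAS reporter transcript induction in HepG2 after 24 h chemical dosing, with NR-Gal4 chimeras supplied by transient transfection. Detection by RT-PCR and capillary electrophoresis; upward fit against DMSO.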

For test [10], the target named is human Retinoic Acid Receptor beta (RARb), RARB (gene 5915) (UniProt P10826). The test is described as follows: ATG_RARb_TRANS: Attagene TRANS-FACTORIAL HepG2 Assay for human Retinoic Acid Receptor beta (AID 2283004; active = hit-call score of the fitted dose curve at least 0.9, where 1 is the maximum). The method, boiled down:
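HepG2 cells were transiently transfected with GAL4-UAS reporter units that report activity of exogenous chimeric NR-Gal4 proteins, then exposed to compound for 24 h. Reporter mRNA was quantified by RT-PCR with capillary electrophoresis fluorescence, as gain of signal over DMSO.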

Test [11] addresses Nuclear receptor subfamily 1 group I member 2 (Homo sapiens) (UniProt O75469). Kind of test: ATG_PXR_TRANS: Attagene TRANS-FACTORIAL HepG2 Assay for human Pregnane X Receptor (PXR) (AID 2283008; active = hit-call score of the fitted dose curve at least 0.9, where 1 is the maximum). A digest of the protocol:
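HepG2 cells transiently transfected with GAL4-UAS reporter units and PXR-Gal4 chimera, exposed 24 h. Reporter mRNA quantified by RT-PCR, fluorescent labelling, HpaI digestion and capillary electrophoresis; gain of signal vs DMSO.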

Test [12] deals with human RAR-related Orphan Receptor beta (RORb), RORB (gene 6096) (UniProt Q92753). The test is described as follows: ATG_RORb_TRANS: Attagene TRANS-FACTORIAL HepG2 Assay for human RAR-related Orphan Receptor beta (RORb) (AID 2283010; active = hit-call score of the fitted dose curve at least 0.9, where 1 is the maximum). A digest of the protocol:
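HepG2 cells transiently transfected with GAL4-UAS reporter units expressing chimeric NR-Gal4 protein; reporter mRNA measured 24 h after dosing by RT-PCR, 6-FAM labelling and capillary electrophoresis. Gain-of-signal fitted relative to DMSO baseline.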

Test [13] is described as follows: BSK_3C_TissueFactor: BioMAP Diversity Plus: 3C Assay for Tissue Factor Biomarker Activity (AID 2282997). The conditions noted are these: BioMAP 3C HUVEC, tissue factor biomarker readout; actives raise or lower the signal. A digest of the protocol:
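HUVEC were treated 24 h, then surface tissue factor measured by ELISA and fitted bidirectionally against DMSO. Parallel SRB total-protein staining assessed overt cytotoxicity at the same time point.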

Test [14] can be described thus: BSK_3C_uPAR: BioMAP Diversity Plus: 3C Assay for Urokinase-type plasminogen activator receptor (uPAR) Biomarker Activity (AID 2282998). The note with it: BioMAP 3C HUVEC, uPAR biomarker ELISA; actives raise or lower the signal. The method, boiled down: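 Readout: ELISA for surface uPAR. System: human umbilical vein endothelial primary cells, 24 h after chemical exposure. Analysis: bidirectional fit, DMSO baseline.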

Test [15] can be described thus: BSK_3C_VCAM1: BioMAP Diversity Plus: 3C Assay for Vascular cell adhesion molecule 1 (VCAM1) Biomarker Activity (AID 2282999). The conditions noted are these: BioMAP 3C HUVEC, VCAM1 ELISA, cytokine-stimulated; actives raise or lower the signal. A digest of the protocol: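 Human umbilical vein endothelial cells were dosed with compound for 24 h, after which cell-surface VCAM-1 was quantified by ELISA. Bidirectional curve fitting used DMSO as negative control and activity baseline.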

A short description of test [16]: BSK_4H_Eotaxin3: BioMAP Diversity Plus: 4H Assay for Eotaxin 3 Biomarker Activity (AID 2283000).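 As to outcome: CCL26 protein level quantified by ELISA in parallel with SRB cytotoxicity check.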 The note with it: primary human endothelial cells (HUVEC); actives raise or lower the signal. The method, boiled down:
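Eotaxin-3 (CCL26) levels were measured by ELISA in HUVEC primary cultures 24 h post-dosing. Gain or loss of signal was fitted in both directions, with DMSO serving as baseline and negative control.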

Read-out in test [17]: Intercellular Adhesion Molecule 1 (ICAM1), ICAM1 (gene 3383)
The test is described as follows: BSK_3C_ICAM1: BioMAP Diversity Plus: 3C Assay for Intercellular Adhesion Molecule 1 (ICAM1) Biomarker Activity (AID 2283003). The conditions noted are these: primary human endothelial cells (HUVEC); actives raise or lower the signal. The method, boiled down:
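HUVEC primary cells stimulated under 3C conditions; ICAM1 measured by ELISA 24 h after compound dosing. Curves fitted bidirectionally against the DMSO baseline. Overt cytotoxicity checked by SRB staining of parallel cultures.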

Test [18] is described as follows: BSK_3C_Proliferation: Cell Proliferation Assessment in the BioMAP Diversity Plus: 3C Assay (AID 2283006).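 As to AC50: potency may reflect either rise or fall in cell number versus DMSO.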 The conditions noted are these: primary human endothelial cells (HUVEC). The method, boiled down: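 Subconfluent HUVEC (3C system) cultured with chemical; relative cell number read at 48 h by sulforhodamine B total-protein staining (0.1% SRB after 10% TCA fixation, 560 nm). Bidirectional fit relative to DMSO.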

In test [19] the target is human Retinoic Acid Receptor gamma (RARg), RARG (gene 5916) (UniProt P13631). The test is described as follows: ATG_RARg_TRANS: Attagene TRANS-FACTORIAL HepG2 Assay for human Retinoic Acid Receptor gamma (RARg) (AID 2283009; active = hit-call score of the fitted dose curve at least 0.9, where 1 is the maximum). The method, boiled down:
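HepG2 transiently transfected with GAL4-UAS reporter units and chimeric NR-Gal4 constructs; 24 h compound exposure. Reporter mRNA quantified by RT-PCR, FAM labeling, HpaI digestion and capillary electrophoresis; gain-of-signal versus DMSO.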

In test [20] the target is Retinoic acid receptor alpha (Homo sapiens) (UniProt P10276). The test is described as follows: ATG_RARa_TRANS: Attagene TRANS-FACTORIAL HepG2 Assay for human Retinoic Acid Receptor alpha (RARa) (AID 2283005; active = hit-call score of the fitted dose curve at least 0.9, where 1 is the maximum). A digest of the protocol:
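HepG2 cells transiently transfected with multiple reporter units expressing chimeric RARα-GAL4 fusion, with GAL4-UAS-driven reporters. After 24 h compound exposure, reporter mRNA induction quantified by RT-PCR and capillary electrophoresis with fluorescent labeling; gain-of-signal fitted relative to DMSO control.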

For eleven molecules, outcome and AC50 results are on record in PubChem BioAssay (EPA / NIEHS).

In general, AC50 refers to the concentration at which the activity in the assay is half-maximal.

Results filed as inconclusive are left out. Active and inactive are the calls of the source. The calls were made as follows, unless noted: active = hit-call score of the fitted dose curve at least 0.9, where 1 is the maximum; inactive = score below 0.9.

Nuclear receptor subfamily 1 group I member 2 (Homo sapiens), sequence (O75469 whole entry, looked up, the tested form may be a part): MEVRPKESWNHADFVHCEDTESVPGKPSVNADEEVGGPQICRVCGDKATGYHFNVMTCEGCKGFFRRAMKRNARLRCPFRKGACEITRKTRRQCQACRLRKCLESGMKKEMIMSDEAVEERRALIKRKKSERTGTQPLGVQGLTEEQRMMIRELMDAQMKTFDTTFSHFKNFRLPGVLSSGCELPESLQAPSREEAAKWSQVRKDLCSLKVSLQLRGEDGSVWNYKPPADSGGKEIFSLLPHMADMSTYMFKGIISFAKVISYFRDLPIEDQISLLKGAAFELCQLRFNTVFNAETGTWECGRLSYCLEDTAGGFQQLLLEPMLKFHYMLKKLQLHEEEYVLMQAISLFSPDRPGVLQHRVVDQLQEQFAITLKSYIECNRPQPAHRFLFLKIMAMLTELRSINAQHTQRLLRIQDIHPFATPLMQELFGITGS
Retinoic acid receptor alpha (Homo sapiens), sequence (P10276 whole entry, looked up, the tested form may be a part): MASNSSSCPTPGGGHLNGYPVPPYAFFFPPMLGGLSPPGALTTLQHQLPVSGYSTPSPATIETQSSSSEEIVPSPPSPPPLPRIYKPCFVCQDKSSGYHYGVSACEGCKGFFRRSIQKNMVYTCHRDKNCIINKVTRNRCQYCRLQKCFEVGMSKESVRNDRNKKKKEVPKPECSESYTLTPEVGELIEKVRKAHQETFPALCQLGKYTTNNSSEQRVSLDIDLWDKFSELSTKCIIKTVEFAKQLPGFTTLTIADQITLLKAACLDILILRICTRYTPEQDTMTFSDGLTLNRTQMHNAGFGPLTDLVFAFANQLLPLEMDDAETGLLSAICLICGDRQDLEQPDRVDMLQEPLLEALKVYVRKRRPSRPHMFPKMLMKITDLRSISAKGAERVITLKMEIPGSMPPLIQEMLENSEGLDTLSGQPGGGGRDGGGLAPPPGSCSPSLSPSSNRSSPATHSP
human Peroxisome Proliferator-activated Receptor delta (PPARd), PPARD (gene 5467), sequence (Q03181 whole entry, looked up, the tested form may be a part): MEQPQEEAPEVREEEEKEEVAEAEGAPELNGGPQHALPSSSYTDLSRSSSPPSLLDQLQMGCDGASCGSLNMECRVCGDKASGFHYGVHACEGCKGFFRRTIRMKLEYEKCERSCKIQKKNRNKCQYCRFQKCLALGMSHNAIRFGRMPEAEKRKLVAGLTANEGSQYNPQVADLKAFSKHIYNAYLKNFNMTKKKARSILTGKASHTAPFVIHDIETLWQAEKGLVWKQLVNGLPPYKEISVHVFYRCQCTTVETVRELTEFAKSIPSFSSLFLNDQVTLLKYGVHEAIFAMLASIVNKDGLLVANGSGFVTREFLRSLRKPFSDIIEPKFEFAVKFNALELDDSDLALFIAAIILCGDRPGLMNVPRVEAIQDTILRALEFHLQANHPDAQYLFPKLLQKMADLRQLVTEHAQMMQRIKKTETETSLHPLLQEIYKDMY
Myc proto-oncogene protein (Homo sapiens), sequence (P01106 whole entry, looked up): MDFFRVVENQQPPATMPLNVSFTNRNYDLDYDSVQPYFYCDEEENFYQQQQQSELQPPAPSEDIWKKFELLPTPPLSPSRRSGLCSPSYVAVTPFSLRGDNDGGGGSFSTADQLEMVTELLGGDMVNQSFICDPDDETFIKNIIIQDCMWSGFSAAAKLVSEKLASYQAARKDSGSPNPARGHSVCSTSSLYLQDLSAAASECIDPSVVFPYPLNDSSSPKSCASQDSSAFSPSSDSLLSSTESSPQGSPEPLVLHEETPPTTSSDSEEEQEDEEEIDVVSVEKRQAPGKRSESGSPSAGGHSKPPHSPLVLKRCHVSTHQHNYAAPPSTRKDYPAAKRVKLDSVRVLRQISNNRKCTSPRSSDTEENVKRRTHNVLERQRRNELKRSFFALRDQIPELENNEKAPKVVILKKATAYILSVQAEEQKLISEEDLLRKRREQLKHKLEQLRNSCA
Cellular tumor antigen p53 (Homo sapiens), sequence (P04637 whole entry, looked up): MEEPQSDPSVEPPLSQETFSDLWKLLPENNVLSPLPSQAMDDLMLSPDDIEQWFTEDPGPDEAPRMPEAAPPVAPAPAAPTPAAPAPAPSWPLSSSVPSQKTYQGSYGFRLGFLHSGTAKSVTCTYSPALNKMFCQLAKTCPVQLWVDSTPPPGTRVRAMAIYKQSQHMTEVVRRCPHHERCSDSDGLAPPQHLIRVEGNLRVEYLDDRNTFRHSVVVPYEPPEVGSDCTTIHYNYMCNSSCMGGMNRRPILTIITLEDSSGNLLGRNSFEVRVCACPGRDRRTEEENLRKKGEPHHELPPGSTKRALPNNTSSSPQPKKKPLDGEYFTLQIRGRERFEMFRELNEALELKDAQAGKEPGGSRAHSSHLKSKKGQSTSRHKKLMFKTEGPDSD
Peroxisome proliferator-activated receptor gamma (Homo sapiens), sequence (P37231 whole entry, looked up, the tested form may be a part): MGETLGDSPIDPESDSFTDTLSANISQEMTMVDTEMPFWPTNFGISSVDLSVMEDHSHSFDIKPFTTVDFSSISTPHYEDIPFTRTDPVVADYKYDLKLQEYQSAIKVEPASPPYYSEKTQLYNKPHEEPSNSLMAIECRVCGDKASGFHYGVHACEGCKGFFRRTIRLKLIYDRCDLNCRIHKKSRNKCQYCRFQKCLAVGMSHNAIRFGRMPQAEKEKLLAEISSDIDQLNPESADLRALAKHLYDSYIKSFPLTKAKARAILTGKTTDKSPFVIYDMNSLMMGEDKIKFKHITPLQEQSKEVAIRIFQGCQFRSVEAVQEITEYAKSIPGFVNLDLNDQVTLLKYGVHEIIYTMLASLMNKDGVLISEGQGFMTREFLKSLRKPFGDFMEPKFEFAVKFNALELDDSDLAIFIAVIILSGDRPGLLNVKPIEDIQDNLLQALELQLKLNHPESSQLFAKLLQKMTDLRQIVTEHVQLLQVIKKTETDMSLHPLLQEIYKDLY
human Retinoic Acid Receptor gamma (RARg), RARG (gene 5916), sequence (P13631 whole entry, looked up, the tested form may be a part): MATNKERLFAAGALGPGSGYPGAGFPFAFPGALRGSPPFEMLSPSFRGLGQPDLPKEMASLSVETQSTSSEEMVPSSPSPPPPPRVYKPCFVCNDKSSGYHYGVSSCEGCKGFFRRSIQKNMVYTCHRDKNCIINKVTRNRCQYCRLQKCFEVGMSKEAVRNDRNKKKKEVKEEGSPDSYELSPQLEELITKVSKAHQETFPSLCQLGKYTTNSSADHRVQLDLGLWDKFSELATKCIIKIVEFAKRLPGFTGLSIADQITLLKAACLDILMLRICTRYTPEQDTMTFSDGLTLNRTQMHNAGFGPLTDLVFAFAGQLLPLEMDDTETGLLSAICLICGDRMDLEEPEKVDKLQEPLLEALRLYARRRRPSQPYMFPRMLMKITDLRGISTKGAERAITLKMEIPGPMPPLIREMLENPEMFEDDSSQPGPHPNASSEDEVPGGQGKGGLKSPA
human Retinoic Acid Receptor beta (RARb), RARB (gene 5915), sequence (P10826 whole entry, looked up, the tested form may be a part): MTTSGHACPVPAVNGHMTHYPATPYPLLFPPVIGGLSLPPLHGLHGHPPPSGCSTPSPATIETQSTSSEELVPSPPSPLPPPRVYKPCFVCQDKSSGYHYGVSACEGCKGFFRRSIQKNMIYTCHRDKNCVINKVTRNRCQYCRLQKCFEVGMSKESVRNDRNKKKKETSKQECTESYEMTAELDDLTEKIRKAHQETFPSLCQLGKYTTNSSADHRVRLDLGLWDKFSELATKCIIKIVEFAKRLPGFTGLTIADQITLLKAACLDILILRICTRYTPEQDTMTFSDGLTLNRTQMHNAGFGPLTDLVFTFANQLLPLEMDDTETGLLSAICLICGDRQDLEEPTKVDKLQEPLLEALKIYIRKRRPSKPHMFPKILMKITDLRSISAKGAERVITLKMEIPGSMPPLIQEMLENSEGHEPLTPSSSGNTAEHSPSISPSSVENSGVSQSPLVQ
human Peroxisome Proliferator-activated Receptor alpha (PPARa), PPARA (gene 5465), sequence (Q07869 whole entry, looked up, the tested form may be a part): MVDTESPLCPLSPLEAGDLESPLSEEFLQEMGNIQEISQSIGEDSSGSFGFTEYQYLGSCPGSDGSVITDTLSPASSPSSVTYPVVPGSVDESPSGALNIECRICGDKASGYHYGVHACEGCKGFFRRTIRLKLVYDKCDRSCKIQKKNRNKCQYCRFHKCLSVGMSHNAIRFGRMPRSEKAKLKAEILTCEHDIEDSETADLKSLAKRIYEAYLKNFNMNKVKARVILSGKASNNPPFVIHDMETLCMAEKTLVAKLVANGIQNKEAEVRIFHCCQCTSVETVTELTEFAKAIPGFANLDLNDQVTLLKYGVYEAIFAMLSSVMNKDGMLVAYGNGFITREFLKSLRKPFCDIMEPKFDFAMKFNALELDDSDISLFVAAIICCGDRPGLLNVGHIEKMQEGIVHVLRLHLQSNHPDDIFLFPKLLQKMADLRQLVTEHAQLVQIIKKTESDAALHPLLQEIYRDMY
human RAR-related Orphan Receptor beta (RORb), RORB (gene 6096), sequence (Q92753 whole entry, looked up, the tested form may be a part): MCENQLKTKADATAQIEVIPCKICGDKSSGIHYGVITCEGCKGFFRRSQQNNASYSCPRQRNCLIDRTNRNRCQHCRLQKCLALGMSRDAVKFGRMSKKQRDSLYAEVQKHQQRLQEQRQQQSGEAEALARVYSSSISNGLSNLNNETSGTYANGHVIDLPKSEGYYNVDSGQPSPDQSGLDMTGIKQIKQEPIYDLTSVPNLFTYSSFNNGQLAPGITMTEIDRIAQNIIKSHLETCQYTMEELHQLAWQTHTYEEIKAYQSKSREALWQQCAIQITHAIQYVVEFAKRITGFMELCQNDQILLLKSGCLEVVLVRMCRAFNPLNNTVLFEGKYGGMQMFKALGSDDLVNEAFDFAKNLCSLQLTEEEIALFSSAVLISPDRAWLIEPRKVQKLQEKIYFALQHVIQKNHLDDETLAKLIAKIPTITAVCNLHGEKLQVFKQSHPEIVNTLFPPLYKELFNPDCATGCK

Consider `COc1ccc(-c2coc3cc(O)ccc3c2=O)cc1`, for which the result in test [1], in [2], in test [3], in test [4], in [5] and in test [6] was inactive. The outcome in test [7] was inactive.
As for `CC(C)c1ccc2c(C(C)C)cc(C(C)C)c(S(=O)(=O)O)c2c1`, the result in test [1], in test [2], in [4], in test [5], in test [6] and in test [9] was inactive. In addition, the outcome in [10] and in test [12] was inactive. Further, the AC50 in [8] is 25.9 µM (active); in test [7] it was 25.1 µM (active); in [11], 1.23 µM (active).
For the molecule `C=CCOCC(O)CCl` (stereo unspecified), the molecule was classed as inactive in test [1], in test [2], in test [4], in test [5], in test [13] and in [14]. For the same molecule, the outcome in test [15], in test [16], in test [6], in test [9], in [17] and in [10] was inactive. For the same molecule, the result in [18], in test [7], in test [19] and in test [12] was inactive. Moreover, the AC50 in [8] was 63 µM (active); in [11], 47.2 µM (active).
Take `c1c[nH]cn1`: the molecule was called inactive in test [1], in [2], in test [3], in test [4], in test [5] and in [10]. The molecule was classed as inactive in test [20], in test [7], in test [19] and in [12].
Turning to `OC1OCCOC1O` (stereo unspecified), the outcome in test [1], in [2], in test [3], in [5], in test [6] and in [10] was inactive. Besides, the molecule was called inactive in test [11] and in test [12].
Take `C1=CCCC1`: the outcome in test [1], in test [2], in test [3], in test [4], in test [5] and in [6] was inactive. Also, the molecule was classed as inactive in [11] and in test [19].
As for `C=CC(=O)OCCOC(=O)C=C`, the call in [1], in test [2], in test [8], in [6], in test [9] and in test [10] was inactive. In addition, in test [19], the outcome was inactive. In addition, the AC50 is 26.3 µM (active) in test [4] and 48 µM (active) in test [5].
Turning to `c1ccc(-c2ccccn2)nc1`, the molecule was classed as inactive in test [1], in [2], in test [8], in [4], in test [5] and in test [13]. Moreover, the result in test [14], in [15], in test [6], in test [9], in test [17] and in test [20] was inactive. Further, the outcome in test [7], in test [11] and in test [19] was inactive. The AC50 is 20 µM (active) in test [16] and 29 µM (active) in [18].
Turning to `S=C(NC1CCCCC1)NC1CCCCC1`, the outcome in test [1], in test [2], in [3], in test [13], in [14] and in [15] was inactive. Besides, the result in test [16], in test [6], in [9], in test [17], in test [18] and in test [7] was inactive. For the same molecule, in [19], the call was inactive. The AC50 in test [11] is 8.05 µM (active).
For the molecule `CCCCCCCCC(=O)OCC`, the molecule was called inactive in test [1], in test [2], in test [3], in [4], in test [5] and in test [6]. Also, the outcome in test [10], in [20], in test [7], in [11] and in test [19] was inactive.
For `CCCCCCCCCCOS(=O)(=O)O`, the molecule was classed as inactive in test [1], in test [2], in test [3], in test [4], in test [5] and in [11]. For the same molecule, the values for the AC50 in [6] and in [7] were 27.6 µM (active) and 22.6 µM (active), respectively.
